PubChem BioAssay (NCATS)
Records with an inconclusive call do not appear. The source made the active and inactive calls. Unless noted, calls come from the whole dose curve; as a rule, active = well fitted curve in the direction sought with a large enough effect; inconclusive = small, poorly fitted or top-dose-only effect, or another doubt; inactive = no such curve, though single readings can be large; an effect the other way counts as inactive or inconclusive.

How the values were obtained:
[1] = P-glycoprotein substrates identified in KB-8-5-11 adenocarcinoma cell line, qHTS therapeutic library screen (AID 1346987); note: nearly all actives have a fitted effect of over 65% in size; note: potency is the fitted concentration of half-maximal effect
Outline: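 In this qHTS, P-gp-rich KB-8-5-11 cells received library compounds across a concentration range. Viability was quantified by luminescence after 72 h at 37 degree C.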

[2] = NS1 protein of Zika virus - qHTS assay to identify small molecule inhibitors in human HEK 293 cells (AID 1347053); note: nearly all actives have a fitted effect of over 55% in size; note: potency is the fitted concentration of half-maximal effect
Outline: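 In this cell-based screen, HEK 293 cultures received compound for one hour before Zika MR766 at MOI = 0.5. NS1 was quantified 24 hours later by TR-FRET, normalized to virus-free wells and infected wells.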

[3] = qHTS for Inhibitors of the Functional Ribonucleoprotein Complex (vRNP) of Lassa (LASV) Arenavirus: LASV Primary Screen - GLuc reporter signal (AID 1347082; calls by dose curve; tested in HEK293 reporter line; note: series mostly up to about 57 µM; nearly all actives have a fitted effect of over 60% in size)
[4] = P-glycoprotein substrates identified in KB-3-1 adenocarcinoma cell line, qHTS therapeutic library screen (AID 1346986); note: nearly all actives have a fitted effect of over 60% in size
Outline: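 Viability by CellTiter-Glo after 72 h compound exposure at 37 degree C, 5% CO2. Cytotoxic call: curve class -1.1 to -2.4, maximum response >50%, AC50 < 10 uM, compared across KB-3-1 and P-gp-overexpressing KB-8-5-11.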

[5] = Identifying Small Molecule Inhibitors of Pancreatic Cancer Stem Cells (A2780, Spheroid) (AID 1259357); settings: Potency: A2780 spheroid viability;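 note: spheroids pre-formed over 14 days in stem cell medium on hydrogel; potency is the fitted concentration of half-maximal effect; compound exposure lasted 48 h before the ATP luminescence read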
Outline: (§1)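 Endpoint: ATP-based luminescence, 48 h drug exposure. Bortezomib at 9.2 uM final as full-kill control; DMSO vehicle as negative control; activity normalized between vehicle and cell-free wells.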

[6] = Identifying Small Molecule Inhibitors of Pancreatic Cancer Stem Cells (Panc1, Spheroid) (AID 1259359); settings: Panc1 spheroid cancer stem cell viability;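 note: potency is the fitted concentration of half-maximal effect; compound exposure lasted 48 h before reading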
Outline: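 After a 4 h attachment period, compounds were pinned into wells and cultures held 48 h under standard incubator conditions. Viability was then measured as CellTiter-Glo luminescence following 10 min at room temperature.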

[7] = Identifying Small Molecule Inhibitors of Pancreatic Cancer Stem Cells (SN12C, Spheroid) (AID 1259360); settings: Potency: SN12C spheroid viability; note: potency is the fitted concentration of half-maximal effect
Outline: as §1

[8] = biological target: Atrial natriuretic peptide receptor 1 (Homo sapiens) (UniProt P16066); experiment: Natriuretic polypeptide receptor (hNpr1) antagonism - Pilot screen (AID 1347049; calls by dose curve;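 note: agonist-evoked cGMP luminescence read 20 min after hNppA addition; series mostly up to about 58 µM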)
Atrial natriuretic peptide receptor 1 (Homo sapiens), sequence (P16066 whole entry, looked up): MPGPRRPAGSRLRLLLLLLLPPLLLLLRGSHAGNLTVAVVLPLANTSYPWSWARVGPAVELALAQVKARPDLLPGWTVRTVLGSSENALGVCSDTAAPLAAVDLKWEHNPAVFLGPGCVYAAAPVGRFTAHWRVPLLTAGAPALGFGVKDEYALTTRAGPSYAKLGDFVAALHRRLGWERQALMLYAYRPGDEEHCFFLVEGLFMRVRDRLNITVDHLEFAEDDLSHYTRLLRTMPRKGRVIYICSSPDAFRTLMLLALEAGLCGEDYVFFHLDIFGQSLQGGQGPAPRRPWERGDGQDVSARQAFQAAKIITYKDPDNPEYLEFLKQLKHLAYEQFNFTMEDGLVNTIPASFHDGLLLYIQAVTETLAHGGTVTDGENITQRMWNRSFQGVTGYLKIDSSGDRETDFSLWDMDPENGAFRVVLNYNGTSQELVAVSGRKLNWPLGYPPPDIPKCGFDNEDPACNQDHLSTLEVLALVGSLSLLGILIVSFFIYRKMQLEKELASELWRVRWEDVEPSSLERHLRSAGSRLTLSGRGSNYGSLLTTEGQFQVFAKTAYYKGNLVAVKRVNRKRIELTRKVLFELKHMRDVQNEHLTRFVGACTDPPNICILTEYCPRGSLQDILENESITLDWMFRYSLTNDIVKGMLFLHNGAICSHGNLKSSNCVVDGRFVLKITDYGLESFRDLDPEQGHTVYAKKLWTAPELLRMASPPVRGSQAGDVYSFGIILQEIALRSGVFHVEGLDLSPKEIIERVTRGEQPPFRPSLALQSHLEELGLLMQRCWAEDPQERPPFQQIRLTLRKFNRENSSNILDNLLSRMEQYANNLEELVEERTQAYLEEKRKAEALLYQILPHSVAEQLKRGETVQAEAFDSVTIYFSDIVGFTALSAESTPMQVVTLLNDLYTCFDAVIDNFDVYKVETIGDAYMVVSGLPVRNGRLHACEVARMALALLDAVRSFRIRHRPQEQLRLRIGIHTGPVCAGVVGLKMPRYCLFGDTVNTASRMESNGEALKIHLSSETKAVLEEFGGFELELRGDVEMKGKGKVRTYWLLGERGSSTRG
Outline: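 cGMP-sensor HEK293/hNpr1 cells, 1500/well, plated overnight at 37C. 2% GloSensor reagent, 2 h RT. Compound (23 nL pin transfer) 30 min RT, baseline luminescence pre-read. 0.1 nM hNppA, 20 min RT, post-read.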

[9] = biological target: Atrial natriuretic peptide receptor 2 (Homo sapiens) (UniProt P20594); experiment: Natriuretic polypeptide receptor (hNpr2) antagonism - Pilot subtype selectivity assay (AID 1347050; calls by dose curve)
Atrial natriuretic peptide receptor 2 (Homo sapiens), sequence (P20594 whole entry, looked up): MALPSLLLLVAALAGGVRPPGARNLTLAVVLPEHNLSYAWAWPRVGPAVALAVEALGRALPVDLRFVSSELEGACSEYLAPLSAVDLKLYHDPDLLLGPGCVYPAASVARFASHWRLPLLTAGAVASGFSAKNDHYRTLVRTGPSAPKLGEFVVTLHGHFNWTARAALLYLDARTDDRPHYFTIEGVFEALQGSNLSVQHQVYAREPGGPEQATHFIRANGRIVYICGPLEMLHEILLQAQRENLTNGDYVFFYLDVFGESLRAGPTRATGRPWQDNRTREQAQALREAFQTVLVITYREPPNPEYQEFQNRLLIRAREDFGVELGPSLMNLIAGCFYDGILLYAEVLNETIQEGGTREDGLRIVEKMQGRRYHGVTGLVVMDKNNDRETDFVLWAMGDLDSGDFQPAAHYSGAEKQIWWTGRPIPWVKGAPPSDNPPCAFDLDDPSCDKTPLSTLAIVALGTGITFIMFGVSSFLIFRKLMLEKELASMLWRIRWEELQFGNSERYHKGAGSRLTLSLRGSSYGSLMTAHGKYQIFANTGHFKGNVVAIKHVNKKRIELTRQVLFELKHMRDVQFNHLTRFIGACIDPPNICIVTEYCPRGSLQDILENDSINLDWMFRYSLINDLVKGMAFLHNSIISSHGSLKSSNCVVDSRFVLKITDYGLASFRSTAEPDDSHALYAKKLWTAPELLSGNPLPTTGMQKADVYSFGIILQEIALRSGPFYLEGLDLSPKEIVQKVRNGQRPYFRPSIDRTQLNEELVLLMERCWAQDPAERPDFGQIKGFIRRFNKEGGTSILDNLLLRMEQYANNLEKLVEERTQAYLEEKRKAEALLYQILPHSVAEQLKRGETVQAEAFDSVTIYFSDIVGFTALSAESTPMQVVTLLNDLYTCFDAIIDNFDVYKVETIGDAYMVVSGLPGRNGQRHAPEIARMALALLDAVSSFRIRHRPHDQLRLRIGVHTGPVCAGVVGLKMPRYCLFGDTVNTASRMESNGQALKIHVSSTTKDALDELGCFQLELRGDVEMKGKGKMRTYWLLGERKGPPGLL
Outline: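 Luminescence from a genetically encoded cGMP luciferase biosensor in hNpr2-expressing HEK293 cells is read before and 20 min after adding 1 nM hNppC. Test compounds, in interplate 1:5 titrations, are added 30-50 min ahead of the agonist.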

[10] = biological target: T1, Tyrosine-protein phosphatase non-receptor type substrate 1 (Homo sapiens) + Leukocyte surface antigen CD47 (Homo sapiens) (UniProt P78324+Q08722); experiment: CD47-SIRPalpha protein protein interaction - LANCE assay qHTS validation (AID 1347057; active = well fitted curve in the direction sought with a large enough effect in the signal ratio, with a control signal flat, not every such curve was filed as active; the % refers to the signal ratio; note: series mostly up to about 38 µM)
T1 sequence (P78324 whole entry, looked up, the tested form may be a part): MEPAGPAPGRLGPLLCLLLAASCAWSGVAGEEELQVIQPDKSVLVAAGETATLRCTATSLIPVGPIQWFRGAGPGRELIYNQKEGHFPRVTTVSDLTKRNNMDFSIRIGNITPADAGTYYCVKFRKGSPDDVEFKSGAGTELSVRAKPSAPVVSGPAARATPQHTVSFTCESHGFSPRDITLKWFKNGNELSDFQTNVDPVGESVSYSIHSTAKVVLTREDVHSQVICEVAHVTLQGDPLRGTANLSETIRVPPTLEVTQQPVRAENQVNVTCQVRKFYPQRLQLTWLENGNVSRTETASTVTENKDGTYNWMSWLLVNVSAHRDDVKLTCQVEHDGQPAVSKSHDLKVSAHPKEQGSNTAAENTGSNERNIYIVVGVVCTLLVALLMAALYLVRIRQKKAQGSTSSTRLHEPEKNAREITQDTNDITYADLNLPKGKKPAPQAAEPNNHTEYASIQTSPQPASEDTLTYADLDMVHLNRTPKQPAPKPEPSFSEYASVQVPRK
T1 sequence (Q08722 whole entry, looked up, the tested form may be a part): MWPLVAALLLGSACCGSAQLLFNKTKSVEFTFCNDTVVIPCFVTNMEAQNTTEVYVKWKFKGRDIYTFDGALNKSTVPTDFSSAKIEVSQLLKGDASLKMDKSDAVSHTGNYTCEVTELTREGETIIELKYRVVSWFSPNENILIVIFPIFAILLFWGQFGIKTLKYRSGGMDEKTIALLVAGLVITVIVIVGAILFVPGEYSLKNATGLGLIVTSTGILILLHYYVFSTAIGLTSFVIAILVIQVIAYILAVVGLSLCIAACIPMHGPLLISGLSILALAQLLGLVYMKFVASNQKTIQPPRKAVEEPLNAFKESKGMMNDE
Outline: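 Inhibition of soluble CD47/SIRPalpha ectodomain association by titrated compounds, measured as 665/615 nm time-resolved FRET ratio after sequential 30 min room-temperature incubations.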

[11] = biological target: T1, Tyrosine-protein phosphatase non-receptor type substrate 1 (Homo sapiens) + Leukocyte surface antigen CD47 (Homo sapiens); experiment: CD47-SIRPalpha protein protein interaction - Alpha assay qHTS validation (AID 1347059);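 note: bead proximity luminescence from CD47 binding SIRPalpha after compound preincubation with SIRPalpha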
Outline: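 SIRPalpha-biotin 25 nM + cpd, 30 min RT, dark; add CD47-His 12.5 nM, 30 min; add Ni-NTA/SAV beads 10 ug/mL, 30 min; AlphaScreen. Buffer PBS pH 7.4 + 0.05% IGEPAL CA-630. Non-biotinylated SIRPalpha as control inhibitor.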

[12] = biological target: Parathyroid hormone/parathyroid hormone-related peptide receptor (Homo sapiens) (UniProt Q03431); experiment: qHTS for PTHR1 Agonists: Optimization Screen against the NCGC LOPAC library (AID 1347079);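 note: GloSensor cAMP luminescence in HEK-293 GP2 cells expressing human PTHR1 with IBMX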
Parathyroid hormone/parathyroid hormone-related peptide receptor (Homo sapiens), sequence (Q03431 whole entry, looked up): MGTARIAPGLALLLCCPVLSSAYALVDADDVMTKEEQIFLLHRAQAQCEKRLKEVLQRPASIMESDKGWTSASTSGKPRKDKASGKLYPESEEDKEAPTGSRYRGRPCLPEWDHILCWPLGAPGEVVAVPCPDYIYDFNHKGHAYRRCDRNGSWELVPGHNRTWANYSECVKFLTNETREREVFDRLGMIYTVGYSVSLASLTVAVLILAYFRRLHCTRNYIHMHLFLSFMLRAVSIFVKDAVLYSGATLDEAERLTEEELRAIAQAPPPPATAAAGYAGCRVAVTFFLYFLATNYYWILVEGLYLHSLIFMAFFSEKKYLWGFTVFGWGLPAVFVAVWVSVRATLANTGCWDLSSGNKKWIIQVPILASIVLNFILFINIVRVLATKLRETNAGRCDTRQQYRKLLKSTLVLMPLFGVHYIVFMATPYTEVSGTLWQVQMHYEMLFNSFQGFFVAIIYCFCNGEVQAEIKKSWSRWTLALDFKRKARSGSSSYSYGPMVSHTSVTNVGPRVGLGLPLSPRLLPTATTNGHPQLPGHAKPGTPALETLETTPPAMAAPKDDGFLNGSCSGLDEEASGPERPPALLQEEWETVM
Outline: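 Signal increase flags agonism. GP2 cells, derived from HEK-293, express human PTHR1 and a GloSensor cAMP construct.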

[13] = Identifying Small Molecule Inhibitors of Pancreatic Cancer Stem Cells (SN12C, Adherent) (AID 1259358);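 note: potency is the fitted concentration of half-maximal effect; cell survival measured after 48 h of compound exposure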
Outline: as §1

[14] = Identifying Small Molecule Inhibitors of Pancreatic Cancer Stem Cells (A278, Adherent) (AID 1259361);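 note: viability read after 48 h compound exposure; nearly all actives have a fitted effect of over 35% in size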
Outline: as §1

[15] = Identifying Small Molecule Inhibitors of Pancreatic Cancer Stem Cells (Panc1, Adherent) (AID 1259362); settings: Potency: viability; note: potency is the fitted concentration of half-maximal effect
Outline: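 Adherent (2D) versus sphere (3D) formats; spheres generated 14 d in SCM beforehand. Compound transferred by pin tool after 4 h, 48 h incubation, CellTiter-Glo endpoint.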

[16] = Natriuretic polypeptide receptor (hNpr1) antagonism - Pilot counterscreen GloSensor control cell line (AID 1347045; calls by dose curve; note: series mostly up to about 38 µM)
Outline: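 HEK293 cGMP-sensor cells; 2% GloSensor reagent 2 h RT; LOPAC compounds in 1:5 titrations 30-50 min; 50 uM SNP 20 min; luminescence pre-read and post-read.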

[17] = qHTS assay to identify small molecule inhibitors of chordoma cells - UCH-2 (AID 1259356); note: series mostly up to about 46 µM

O=[N+]([O-])c1ncc[nH]1
inactive: Potency [1] | Potency [2] | Potency [3]

Nc1ccc(Cl)cc1
inactive: Potency [1] | Potency [2] | Potency [3]

S=C(SSC(=S)N1CCCCC1)N1CCCCC1
inactive: Potency [1]

CC(O)CN1CCN(CC(=O)[O-])CCN(CC(=O)[O-])CCN(CC(=O)[O-])CC1.[Gd+3] (stereo not given)
inactive: Potency [1] | Potency [2] | Potency [3]

C[C@@H]1CC[C@H]2[C@@H](C)C(=O)O[C@@H]3O[C@@]4(C)CC[C@H]1[C@]32OO4
inactive: Potency [1] | Potency [2] | Potency [3]

O=c1cccc2n1CC1CNC[C@H]2C1
inactive: Potency [4] | Potency [1] | Potency [2] | Potency [3]

OCCCBr
inactive: Potency [1] | Potency [2] | Potency [3]

CCCN1CCO[C@@H]2c3cc(O)ccc3OC[C@@H]21
inactive: Potency [4] | Potency [1] | Potency [2] | Potency [3]

CC(C)NCC(O)c1ccc([N+](=O)[O-])cc1 (stereo not given)
inactive: Potency [1] | Potency [2] | Potency [3]

CC(=O)N(C)c1cccc(-c2ccnc3c(C(=O)c4cccs4)cnn23)c1
inactive: Potency [4] | Potency [2] | Potency [3]

CCCCOC(=O)c1ccccc1C(=O)OCc1ccccc1
inactive: Potency [1] | Potency [2] | Potency [3]

O=C(O)CCCOc1ccc(Cl)cc1Cl
inactive: Potency [1] | Potency [2] | Potency [3]

COc1nn(CSP(=S)(OC)OC)c(=O)s1
inactive: Potency [1] | Potency [2]

COc1ccc2c(c1)CN(C)CC2c1ccc(Cl)c(Cl)c1 (stereo not given)
inactive: Potency [4] | Potency [1] | Potency [2] | Potency [3]

CCCCCCCCc1ccc(O)cc1
inactive: Potency [1] | Potency [2] | Potency [3]

CC1CC(C)C(=O)C(C(O)CC2CC(=O)NC(=O)C2)C1 (stereo not given)
active: Potency [5] 3820 nM | Potency [6] 2410 nM | Potency [7] 1710 nM

O=S(=O)(O)C(F)(F)C(F)(F)C(F)(F)C(F)(F)C(F)(F)C(F)(F)C(F)(F)C(F)(F)F
inactive: Potency [1] | Potency [2] | Potency [3]

CS(=O)(=O)c1ccc(C(=O)C2C(=O)CCCC2=O)c([N+](=O)[O-])c1
inactive: Potency [1] | Potency [2] | Potency [3]

O=S(=O)(F)Cc1ccccc1
inactive: Potency [1] | Potency [2]

CCN(CC)C(=O)c1ccc(C2=CC3(CCNCC3)Oc3cccc(O)c32)cc1
inactive: Potency [1] | Potency [2] | Potency [3]

S=C(NC1CCCCC1)N1CCC(c2cnc[nH]2)CC1
inactive: Potency [1] | Potency [8] | Potency [9] | outcome [10] | Potency [11] | outcome [12] | Potency [3]

O=[N+]([O-])c1cc([N+](=O)[O-])c2ccccc2c1
inactive: Potency [1] | Potency [2] | Potency [3]

CCc1c(C(=O)C(N)=O)c2c(OCC(=O)O)cccc2n1Cc1ccccc1
inactive: Potency [4] | Potency [1] | Potency [2] | Potency [3]

C=CCON=C(C[C@H]1O[C@@H]2O[C@]3(C)CC[C@@H]4[C@H](C)CC[C@@H]([C@H]1C)[C@@]24OO3)[C@H]1O[C@@H]2O[C@]3(C)CC[C@H]4[C@H](C)CC[C@@H]([C@@H]1C)[C@@]24OO3
active: Potency [13] 93.5 nM | IC50 (viability decrease) [14] 52.6 nM | Potency [15] 66.2 nM | Potency [1] 16600 nM

O=C(O)c1cc(Oc2ccc(C(F)(F)F)cc2Cl)ccc1[N+](=O)[O-]
inactive: Potency [1] | Potency [2] | Potency [3]

CC(=O)NCCc1c[nH]c2ccccc12
inactive: Potency [4] | Potency [1] | Potency [16] | Potency [8] | Potency [9] | Potency [2] | outcome [10] | Potency [11] | outcome [12] | Potency [3]

C=C1C[C@H]2[C@H]3CCC(=O)[C@@]3(C)CC[C@@H]2[C@@]2(C)C=CC(=O)C=C12
inactive: Potency [1] | Potency [2] | Potency [3]

CCC1(CCC(C)C)C(=O)NC(=O)NC1=O
inactive: Potency [1] | Potency [2] | Potency [3]

CO/C=C(/C(=O)OC)c1ccccc1Oc1cc(Oc2ccccc2C#N)ncn1
active: Potency [1] 3160 nM | Potency [2] 14100 nM

Nc1c(Cl)c(Cl)c(Cl)c(Cl)c1Cl
inactive: Potency [1] | Potency [2] | Potency [3]

O=S(=O)(O)C(F)(F)C(F)(F)C(F)(F)C(F)(F)F
inactive: Potency [1] | Potency [2] | Potency [3]

O=[N+]([O-])/N=C1\NCCN1Cc1ccc(Cl)nc1
inactive: Potency [17] | Potency [1] | Potency [2] | Potency [3]

CCOCCOC(C)=O
inactive: Potency [1] | Potency [2] | Potency [3]

Nc1ccc(Sc2ccc(N)cc2)cc1
inactive: Potency [1] | Potency [2] | Potency [3]

O=C(NCC1CCOCC1)c1cnc(Nc2ccc(Cl)cc2Cl)nc1C(F)(F)F
inactive: Potency [4] | Potency [1] | Potency [2] | Potency [3]

CC(N[C@H]1C[C@H]1c1ccccc1)c1ccc2c(c1)OCCO2 (stereo not given in full)
inactive: Potency [1] | Potency [2] | Potency [3]

CC(C)[C@]12O[C@H]1[C@@H]1O[C@]13[C@]1(O[C@H]1C[C@H]1C4=C(CC[C@@]13C)C(=O)OC4)[C@@H]2O
active: Potency [6] 23.5 nM | Potency [7] 11.8 nM | IC50 (viability decrease) [14] 6.6 nM | Potency [1] 20.6 nM
